By inhibition is commonly meant the drop in the measured response relative to a control, in per cent.

14 compounds from PubChem BioAssay can be followed below.

Assay [1] can be described thus: inhibitors of TNFa-induced NFkB p65 translocation, primary screen, imaging, HUVEC, MLSMR starter and 10KST1 sets (AID 438;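 active means inhibition above 20% together with a positive visual image hit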;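 further: compound added about 3h40 before a 20 min TNFalpha stimulation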;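 on inhibition: signal is the nuclear over cytoplasmic p65 intensity ratio per well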). The following applies: HUVEC TNFa-induced p65 nuclear translocation; cell count: measured here: nuclei count (cytotoxicity indicator), at 2.08 µM; inhibition: at 2 µM, stronger effect = higher value, 0% TNFa-plus-vehicle, 100% no-TNFa wells.
Assay [2] in a line: reduction of polyQ htt aggregates in cells – imaging, exon1htt(103Q)mCFP cells, high-content imaging, primary screen (AID 483;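 active means visual image review flags a hit and inhibition of aggregation exceeds 20%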;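 further: compound exposure lasted 3 days before fixation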;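 on nuclei count: percent of the per-plate median nuclei count of sample wells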). To be noted: exon1htt(103Q)mCFP cell line, aggregate imaging, at 2 µM; inhibition of aggregation: stronger effect = higher value; nuclei count: measured here: cell count, toxicity.
Assay [3] is described as follows: endothelial E-selectin expression blockers – imaging, HUVEC, immunofluorescence, MLSMR starter and 10KST1 sets, primary screen (AID 487;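 active means visually confirmed hit in the image check and inhibition above 20%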;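 on inhibition: signal is fraction of cell area covered by stained E-selectin grains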;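 on nuclei count: 100% = median nuclei count of all wells on the same plate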). The following applies: HUVEC TNFalpha-induced E-selectin immunofluorescence imaging, at 2 µM; inhibition: stronger effect = higher value; nuclei count: measured here: cell number, toxicity.
For assay [4], the target named is Voltage-gated potassium channel subunit beta-2 (Rattus norvegicus) (UniProt P62483). Kind of assay: inhibitors of rat Kvbeta2 reductase activity – biochemical, NADPH fluorescence, primary screen (AID 622;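 active means fluorescence slope higher than the sample average by over 3 SD, cut at about -0.22 in these data, passing the limit was not always enough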;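 further: slope of raw intensity against log time taken from 70 to 1610 s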). The following applies: recombinant KvBeta, 4-cyanobenzaldehyde reduction, at 10 µM, stronger effect = higher value.
The target is the same in assay [5]. Kind of assay: enhancers of rat Kvbeta2 NADPH turnover – biochemical, NADPH fluorescence, primary screen (AID 623;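 active means NADPH fluorescence slope more negative than the mean of all samples by about 3 SD, 99.7% confidence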;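 further: fluorescence intensity change per second fitted from 20 to 320 s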). The following applies: Recombinant KvBeta, NADPH fluorescence decrease slope, 10 min; at 10 µM; stronger effect = lower value.
For assay [6], the target named is Alpha-2C adrenergic receptor (Homo sapiens) (UniProt P18825). The assay is described as follows: compounds altering alpha2C-coupled GIRK flux – cell-based, HEK293 alpha2C/GIRK1/2, thallium flux, primary screen (AID 624;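 active means fluorescence slope after compound addition differing from the mean of all screened samples at 99.7% confidence, in either direction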;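 further: slope of fluorescence ratio to pre-addition baseline per second over 15 to 24 s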). The following applies: thallium flux BTC fluorescence, at 10 µM, actives lie on both sides.
Assay [7] can be described thus: blockers of RIG-like receptor reporter activation – cell-based, Sendai virus stimulus, luciferase, 10K MLSCN set, TLR/RLR signaling modifier project, primary screen (AID 602276).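 Further: firefly luciferase from ISG56 promoter only with Renilla not read in this screen; 0% = Sendai virus plus DMSO and 100% = medium plus DMSO without virus.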 The following applies: HEK293 RL24 IRF3 luciferase reporter, at 10 µM, stronger effect = higher value.
A short description of assay [8]: TLR3 IRF3 reporter activation blockers – cell-based, poly I:C stimulus, luciferase, 10K MLSCN set, primary screen (AID 602277;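 active means inhibition of the reporter signal at or above 50%; inactive means inhibition below 50%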). To be noted: HEK293-TLR3 RL24 IRF3 luciferase reporter, at 10 µM, stronger effect = higher value. (In general: A reporter such as luciferase makes a cellular process visible.)

Molecules are shown by their SMILES. Calls of active or inactive are those of the source.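 How the source made its calls, unless noted: active means inhibition at or above 50% at 10 µM; inactive means inhibition below 50%.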

Chain of Voltage-gated potassium channel subunit beta-2 (Rattus norvegicus) (P62483 whole entry, looked up): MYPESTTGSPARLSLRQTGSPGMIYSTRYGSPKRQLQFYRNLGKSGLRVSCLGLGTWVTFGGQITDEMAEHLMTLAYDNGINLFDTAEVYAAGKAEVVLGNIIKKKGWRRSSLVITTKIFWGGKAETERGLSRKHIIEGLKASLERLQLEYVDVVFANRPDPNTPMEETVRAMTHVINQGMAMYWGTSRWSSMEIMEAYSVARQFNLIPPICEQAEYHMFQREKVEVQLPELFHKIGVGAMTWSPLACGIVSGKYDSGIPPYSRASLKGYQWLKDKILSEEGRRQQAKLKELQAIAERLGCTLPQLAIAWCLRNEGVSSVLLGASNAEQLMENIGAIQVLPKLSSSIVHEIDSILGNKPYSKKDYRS
Chain of Alpha-2C adrenergic receptor (Homo sapiens) (P18825 whole entry, looked up): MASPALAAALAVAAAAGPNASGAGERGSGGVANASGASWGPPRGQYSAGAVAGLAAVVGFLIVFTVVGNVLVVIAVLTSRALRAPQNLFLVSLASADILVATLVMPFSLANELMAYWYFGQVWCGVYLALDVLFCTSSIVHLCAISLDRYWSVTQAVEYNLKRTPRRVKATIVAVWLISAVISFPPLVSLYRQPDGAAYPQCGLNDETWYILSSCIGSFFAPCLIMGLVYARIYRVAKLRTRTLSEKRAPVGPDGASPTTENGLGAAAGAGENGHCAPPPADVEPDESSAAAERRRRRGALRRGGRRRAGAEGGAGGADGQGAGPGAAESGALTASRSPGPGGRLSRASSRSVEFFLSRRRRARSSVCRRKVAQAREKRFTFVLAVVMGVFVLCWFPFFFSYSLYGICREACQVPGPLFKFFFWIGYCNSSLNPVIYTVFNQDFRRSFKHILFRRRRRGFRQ

Regarding `CCCCN1C(=O)C2C(C(=O)Nc3cccc(OC)c3)C3C=CC2(O3)C1C(=O)NC1CCCCC1C` (centres undefined), in assay [1], the cell count amounted to 423. Besides, the inhibition in assay [1] is 3.1% (inactive); in assay [3] it was -50% (inactive); in assay [7], 14.1% (inactive); in assay [8], 24.4% (inactive). Moreover, in assay [2], the inhibition of aggregation is 1.7% (inactive). The figures for the nuclei count in assay [2] and in assay [3] were 109% and 112%, respectively. Moreover, the fluorescence slope in assay [4] is -0.503 (inactive). The NADPH fluorescence slope in assay [5] was -2.7e-05 (inactive). The slope in assay [6] is 0.00569 (inactive).

Consider `O=C(O)C1CCCN1S(=O)(=O)c1ccc2ccccc2c1` (centres undefined), for which, in assay [1], the cell count is 609. In addition, the inhibition was -3.4% (inactive) in assay [1], -83.6% (inactive) in assay [3], -1.98% (inactive) in assay [7] and -11.3% (inactive) in assay [8]. Moreover, the inhibition of aggregation in assay [2] was -2.3% (inactive). Moreover, the nuclei count was determined as 89.5% in assay [2] and 106% in assay [3]. Also, the fluorescence slope in assay [4] is -0.627 (inactive). Besides, in assay [5], the NADPH fluorescence slope is -2e-06 (inactive). Further, in assay [6], the slope was 0.00297 (inactive).

Take `COc1ccc(C(=O)N2CCN(C3CCC(c4ccccc4)CC3)CC2)cc1OC` (centres undefined): in assay [1], the cell count came out at 420. For the same compound, the inhibition was -1.3% (inactive) in assay [1], 43.2% (inactive) in assay [3], 7.44% (inactive) in assay [7] and 17.6% (inactive) in assay [8]. Besides, in assay [2], the inhibition of aggregation was 20.2% (inactive). For the same compound, the nuclei count was found to be 88.1% in assay [2] and 83.9% in assay [3]. Further, the fluorescence slope in assay [4] is -0.436 (inactive). In addition, the NADPH fluorescence slope in assay [5] is -5.4e-05 (inactive). Further, the slope in assay [6] is 0.00292 (inactive).

With `CCN(CC)c1ccc2cc(NC(=O)CCC(=O)O)c(=O)oc2c1`, the cell count in assay [1] was found to be 463. The inhibition in assay [1] was -21.1% (inactive); in assay [3] it was -33% (inactive); in assay [7], 50.8% (active); in assay [8], 92.5% (active). Also, in assay [2], the inhibition of aggregation was -6.8% (inactive). In addition, the figures for the nuclei count in assay [2] and in assay [3] were 95% and 101%, respectively. The fluorescence slope in assay [4] was -0.0111 (active). For the same compound, the NADPH fluorescence slope in assay [5] was -5.3e-06 (inactive). For the same compound, the slope in assay [6] is 0.00247 (inactive).

On to `COc1cc(OC)c(-c2nn3c(C4CCCCC4)nnc3s2)cc1OC`, for which the cell count in assay [1] worked out at 573. Also, the inhibition in assay [1] was 7.2% (inactive); in assay [3] it was -115% (inactive); in assay [7] it was 12.8% (inactive); in assay [8], 16.9% (inactive). Also, in assay [2], the inhibition of aggregation was 1.8% (inactive). For the same compound, the nuclei count was determined as 109% in assay [2] and 126% in assay [3]. Moreover, the fluorescence slope in assay [4] is -0.412 (inactive). In addition, in assay [5], the NADPH fluorescence slope is -5.9e-05 (inactive). The slope in assay [6] is 0.00604 (inactive).

Take `COCCn1nnnc1CN(Cc1cccnc1)Cc1cc2cc(OC)ccc2[nH]c1=O`: in assay [1], the cell count was determined as 670. The inhibition was -10.6% (inactive) in assay [1], -11.6% (inactive) in assay [3], 14.3% (inactive) in assay [7] and 25.2% (inactive) in assay [8]. For the same compound, the inhibition of aggregation in assay [2] is -13.1% (inactive). Besides, the nuclei count in assay [2] amounted to 122%; in assay [3], 107%. In assay [4], the fluorescence slope is -0.605 (inactive). Moreover, the NADPH fluorescence slope in assay [5] was -3.4e-05 (inactive). Further, the slope in assay [6] was 0.00315 (inactive).

With `CC(=O)c1cccc(NS(=O)(=O)c2ccc3c(c2)oc(=O)n3C)c1`, the cell count in assay [1] amounted to 299. In addition, the inhibition in assay [1] is -9% (inactive); in assay [3], -52% (inactive); in assay [7], 6.35% (inactive); in assay [8], 2.39% (inactive). Moreover, the inhibition of aggregation in assay [2] is 0.5% (inactive). Further, the nuclei count in assay [2] was 119%; in assay [3], 117%. Also, the fluorescence slope in assay [4] is -0.437 (inactive). The NADPH fluorescence slope in assay [5] is -2.3e-05 (inactive). For the same compound, the slope in assay [6] is 0.00511 (inactive).

As to `Cc1cc(Oc2ccccc2)nc(-c2ccccc2)n1`, in assay [1], the cell count came to 763. Also, the inhibition is 4.4% (inactive) in assay [1], 62.8% (active) in assay [3], -19.4% (inactive) in assay [7] and -47.5% (inactive) in assay [8]. Moreover, the inhibition of aggregation in assay [2] is -2.1% (inactive). Also, the nuclei count in assay [2] turned out to be 99.1%; in assay [3], 70.6%. In addition, in assay [4], the fluorescence slope is -0.484 (inactive). The NADPH fluorescence slope in assay [5] is -8.7e-05 (inactive). Besides, the slope in assay [6] was 0.00573 (inactive).

As to `Brc1ccccc1-c1nc(-c2ccccc2)no1`, the cell count in assay [1] came out at 428. The inhibition in assay [1] was 2.3% (inactive); in assay [3], -25.4% (inactive); in assay [7] it was -15.5% (inactive); in assay [8], -39.8% (inactive). The inhibition of aggregation in assay [2] was -23% (inactive). Besides, the results for the nuclei count in assay [2] and in assay [3] were 94% and 114%, respectively. In assay [4], the fluorescence slope is -0.45 (inactive). Besides, in assay [5], the NADPH fluorescence slope was 2.8e-05 (inactive). Further, in assay [6], the slope was 0.00389 (inactive).

Take `CCCCN(CC)CCCNC(=O)CS(=O)(=O)Cc1nc(-c2cccc(OC)c2)oc1C`: in assay [1], the cell count is 670. Moreover, the inhibition was -15.1% (inactive) in assay [1], -24.9% (inactive) in assay [3], 2.85% (inactive) in assay [7] and 17.9% (inactive) in assay [8]. Moreover, the inhibition of aggregation in assay [2] is -1% (inactive). Besides, the nuclei count in assay [2] was determined as 100%; in assay [3] it was 99.7%. The fluorescence slope in assay [4] was -0.354 (inactive). The NADPH fluorescence slope in assay [5] was 4e-05 (inactive). Moreover, the slope in assay [6] is 0.00399 (inactive).

Regarding `COc1ccc(-c2nc(C#N)c(NCCCN(C)C)o2)cc1OC`, the cell count in assay [1] came out at 713. Also, the inhibition was -9.1% (inactive) in assay [1], -8.3% (inactive) in assay [3], 1.52% (inactive) in assay [7] and 33.3% (inactive) in assay [8]. Further, in assay [2], the inhibition of aggregation was -8.5% (inactive). The values for the nuclei count in assay [2] and in assay [3] were 99.3% and 98.4%, respectively. In addition, in assay [4], the fluorescence slope is -0.222 (active). The NADPH fluorescence slope in assay [5] is -1.8e-06 (inactive). In assay [6], the slope is 0.00305 (inactive).

Consider `O=C(NC1CCCC1)C(c1ccco1)N(Cc1ccccc1)C(=O)c1csnn1` (centres undefined), for which the cell count in assay [1] was 426. The inhibition in assay [1] was 5.4% (inactive); in assay [3], -9.3% (inactive); in assay [7] it was 17.4% (inactive); in assay [8], 29.4% (inactive). Besides, the inhibition of aggregation in assay [2] was -6.3% (inactive). Further, the values for the nuclei count in assay [2] and in assay [3] were 97.6% and 107%, respectively. In addition, the fluorescence slope in assay [4] was -0.582 (inactive). Besides, the NADPH fluorescence slope in assay [5] was -3.8e-05 (inactive). Besides, in assay [6], the slope was 0.006 (inactive).

On to `Cc1c(NC(=O)c2noc3c2CCc2ccccc2-3)c(=O)n(-c2ccccc2)n1C`, for which the cell count in assay [1] was found to be 620. The inhibition in assay [1] is -3.4% (inactive); in assay [3], -79.6% (inactive); in assay [7], 2.37% (inactive); in assay [8], -5.2% (inactive). The inhibition of aggregation in assay [2] was -4.3% (inactive). Further, the nuclei count in assay [2] came to 110%; in assay [3], 116%. Further, in assay [4], the fluorescence slope was -0.474 (inactive). Further, the NADPH fluorescence slope in assay [5] was 2.6e-05 (inactive). In addition, the slope in assay [6] is 0.0062 (inactive).

Take `COc1ccc(OC)c(S(=O)(=O)N2c3ccccc3CC2C)c1` (centres undefined): in assay [1], the cell count turned out to be 609. Moreover, the inhibition is -6.3% (inactive) in assay [1], -32% (inactive) in assay [3], 5.85% (inactive) in assay [7] and 21.2% (inactive) in assay [8]. Further, the inhibition of aggregation in assay [2] is 4.4% (inactive). Also, the nuclei count in assay [2] was 84.6%; in assay [3], 123%. In addition, in assay [4], the fluorescence slope was -0.566 (inactive). Besides, the NADPH fluorescence slope in assay [5] is 2.6e-06 (inactive). For the same compound, in assay [6], the slope was 0.00606 (inactive).
